Several values for one entry are separate records, joined by “and”; a condition that tells them apart may be missing. Equal entries are not always repeated. Records with an inconclusive call do not appear. A number with no mark means an inactive call. Activity calls are given as the source filed them. Unless noted, calls follow the shape of the dose curve; as a rule, active = well fitted curve in the direction sought with a large enough effect; inconclusive = small, poorly fitted or top-dose-only effect, or another doubt; inactive = no such curve, though single readings can be large; an effect the other way counts as inactive or inconclusive.

Our source for the activation, Potency and viability values is PubChem BioAssay (NCATS).

The target in experiment [1] is Cellular tumor antigen p53 (Homo sapiens) (UniProt P04637). As to the kind of experiment: Primary qHTS for small molecule compounds that upregulate eGFP-tagged delta133p53alpha (in N-terminal) cells. (AID 2060322).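 Also: cells pre-induced with doxycycline then dosed without doxycycline; series mostly up to about 56 µM; 0% = DMSO vehicle and 100% = reference activator; nearly all actives have a fitted effect of over 75% in size.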 Conditions: NCI-H358 eGFP-delta133p53alpha fluorescence, 24 h; activation: active compounds read high. Put shortly:
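NCI-H358 cells pre-induced 24 h with 10 ng/ml doxycycline for eGFP-delta133p53alpha, plated dox-free and exposed 24 h at 37C to titrated compounds. Fixed, Hoechst-stained; gated GFP peak intensity by laser scanning cytometry, normalized to DMSO (0%) and 57.5 uM 5-azacytidine (100%).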

The target is the same in experiment [2]. As to the kind of experiment: Primary qHTS for small molecule compounds that upregulate eGFP-tagged delta133p53alpha (in C-terminal) cells. (AID 2060324). Also: potency is read from the fitted curve at half-maximal effect. Put shortly:
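Read-out: gated-cell GFP peak intensity (laser scanning cytometer), plate-normalized with DMSO as 0% activity, after 24 h compound exposure at 37C. Cells were C-terminal eGFP-tagged delta133p53alpha NCI-H358, doxycycline-induced (100 ng/ml, 24 h) before plating.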
(In general: qHTS replaces the single test concentration by a dilution series.)

Experiment [3] deals with Aldehyde dehydrogenase, mitochondrial (Homo sapiens) (UniProt P05091). As to the kind of experiment: qHTS for Inhibitors of the Aldehyde Dehydrogenase Family (ALDH2) Validation screens (AID 2061302; active = well fitted inhibition curve with a large enough effect; title and protocol of this record describe different tests; also: potency is read from the fitted curve at half-maximal effect).
The target in experiment [4] is Retinaldehyde dehydrogenase 3 (Homo sapiens) (UniProt P47895). Briefly: qHTS for Inhibitors of the Aldehyde Dehydrogenase Family (ALDH1A3) Validation screen (AID 2061312). Also: nearly all actives have a fitted effect of over 45% in size. Also: potency is read from the fitted curve at half-maximal effect.
Experiment [5] is described as follows: qHTS for Inhibitors of the Aldehyde Dehydrogenase Family (ALDH1A2, ALDH1A3, ALDH2, ALDH3A1) (AID 2061307). Also: % is scaled to controls: 0 for no effect and ±100 for the full control effect; nearly all actives have a fitted effect of over 50% in size.
Experiment [6] concerns the target Retinaldehyde dehydrogenase 3 (Homo sapiens) (UniProt P47895). As to the kind of experiment: qHTS for Inhibitors of the Aldehyde Dehydrogenase Family (ALDH1A3) Confirmatory screens (AID 2061311). Also: potency is read from the fitted curve at half-maximal effect; nearly all actives have a fitted effect of over 60% in size.
For experiment [7], the target named is Aldehyde dehydrogenase 1A1 (Homo sapiens) (UniProt P00352). As to the kind of experiment: qHTS for Inhibitors of the Aldehyde Dehydrogenase Family (ALDH1A1) Confirmatory screens (AID 2061316). Also: nearly all actives have a fitted effect of over 65% in size. Also: potency is read from the fitted curve at half-maximal effect.
For experiment [8], the target named is Aldehyde dehydrogenase, mitochondrial (Homo sapiens) (UniProt P05091). As to the kind of experiment: qHTS for Inhibitors of the Aldehyde Dehydrogenase Family (ALDH2) Primary screen (AID 2061308).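 Also: plate controls were vehicle for no effect and reference inhibitor for full effect; nearly all actives have a fitted effect of over 55% in size.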
The target of experiment [9] is Retinaldehyde dehydrogenase 3 (Homo sapiens) (UniProt P47895). Briefly: qHTS for Inhibitors of the Aldehyde Dehydrogenase Family (ALDH1A3) Primary screen (AID 2061315).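 Also: plate controls were DMSO vehicle for no effect and reference inhibitor for full effect.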
The target of experiment [10] is Retinal dehydrogenase 2 (Homo sapiens) (UniProt O94788). Briefly: qHTS for Inhibitors of the Aldehyde Dehydrogenase Family (ALDH1A2) Confirmation screens (AID 2061314). Also: nearly all actives have a fitted effect of over 65% in size. Also: potency is read from the fitted curve at half-maximal effect.
Experiment [11] is described as follows: BET inhibitor-based combinations targeting novel dependencies in MECOM-rearranged (r) AML: SET-2 cell line (AID 2202231).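 Also: plate controls were DMSO treated cells for no effect and wells without cells for full effect; nearly all actives have a fitted effect of over 35% in size.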 Particulars: SET-2 AML cells viability, CellTiter-Glo luminescence, 48 h; viability: active compounds read low, series mostly up to about 46 µM. Put shortly:
(§1)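 A 48 hr incubation preceded viability reading by CellTiter-Glo, with 15 min room-temperature development. Dose series had 11 points; normalization used DMSO and empty wells; AUC was computed and mean-centered per line as Z-AUC.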
A general note: ATP-based viability assays read luminescence as a measure of living cells.

A short description of experiment [12]: BET inhibitor-based combinations targeting novel dependencies in MECOM-rearranged (r) AML: MV-4-11 cell line (AID 2202233).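 Also: plate controls were DMSO for no effect and blank wells for full effect; nearly all actives have a fitted effect of over 45% in size.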 Put shortly:
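Each compound is tested in an 11-point concentration series against 500 seeded cells/well for 48 hr. The luminescent viability signal is normalized to DMSO and blank wells, then reduced to AUC and a cell-line-centred Z-AUC.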

The nature of experiment [13]: BET inhibitor-based combinations targeting novel dependencies in MECOM-rearranged (r) AML: OCI-AML3 cell line (AID 2202232).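 Also: series mostly up to about 46 µM; plate controls were DMSO vehicle wells for no effect and wells without cells for full effect; nearly all actives have a fitted effect of over 35% in size.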 Conditions: Potency: OCI-AML3 viability. Put shortly: as §1

Cellular tumor antigen p53 (Homo sapiens), sequence (P04637 whole entry, looked up): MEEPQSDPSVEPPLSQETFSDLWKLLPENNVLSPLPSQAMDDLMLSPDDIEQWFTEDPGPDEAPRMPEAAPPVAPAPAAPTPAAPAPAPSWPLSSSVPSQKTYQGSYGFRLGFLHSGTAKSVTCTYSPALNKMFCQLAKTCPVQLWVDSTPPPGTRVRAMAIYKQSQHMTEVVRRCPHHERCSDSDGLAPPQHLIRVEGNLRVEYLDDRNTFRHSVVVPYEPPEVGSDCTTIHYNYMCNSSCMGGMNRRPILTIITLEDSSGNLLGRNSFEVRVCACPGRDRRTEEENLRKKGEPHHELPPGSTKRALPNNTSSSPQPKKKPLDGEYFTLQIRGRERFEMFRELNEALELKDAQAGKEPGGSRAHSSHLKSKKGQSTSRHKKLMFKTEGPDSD

Take `CC(C)=CCOc1c2occc2cc2ccc(=O)oc12`: in [1], the activation was -10.9% and -24.3%. Further, the Potency result in [2], in [3] and in experiment [4] was “inactive” each time.

Consider `O=C1CC[C@@]2(O)C3Cc4ccc(O)c5c4C2(CCN3CC2CC2)[C@H]1O5` (some centres undefined), for which the activation in experiment [1] is -10.4%. In addition, the Potency entry in experiment [2] and in experiment [3] was “inactive” throughout.

In the case of `NCCc1c[nH]c2ccc(O)cc12`, the activation in [1] is -1.52%. Besides, the Potency entry in experiment [2] and in [3] was “inactive” throughout.

Turning to `NCCc1c[nH]c2ccccc12`, the activation in experiment [1] was -5.39%. Moreover, the Potency result in experiment [2], in [3] and in experiment [4] was “inactive” in each case.

For `c1ccc2c(c1)[I+]c1ccccc1-2`, the activation in experiment [1] is 35.2%. Also, the Potency in experiment [2] was 23.9 µM (active); in experiment [3] it was 7.08 µM (active).

Turning to `CN1C2CCC1CC(OC(c1ccccc1)c1ccccc1N)C2` (centres undefined), the activation in [1] was -67.5%. The Potency entry in [2], in experiment [3] and in experiment [4] was “inactive” throughout.

In the case of `N#CC(C#N)=Cc1ccc(O)c(O)c1`, the activation in [1] was 23.2% and -8.42%. Besides, the Potency entry in experiment [2], in experiment [3] and in experiment [5] was “inactive” each time. Further, the figures for the Potency in experiment [6] and in experiment [7] were 0.798 µM (active) and 20.1 µM (active), respectively.

On to `CC(=O)NCCc1c[nH]c2ccccc12`, for which, in experiment [1], the activation was -24.3%. The Potency entry in experiment [2], in experiment [3], in [8], in [4] and in [9] was “inactive” in each case.

Consider `O=C(O)Cc1cnc[nH]1`, for which, in experiment [1], the activation is -6.89%. In addition, the Potency result in experiment [2] and in experiment [3] was “inactive” throughout.

In the case of `CC(N)Cc1c[nH]c2ccc(O)cc12` (centres undefined), the activation in [1] was -0.781%. For the same compound, the Potency entry in [2], in experiment [3] and in experiment [4] was “inactive” throughout.

Take `NC1CCc2cc(O)c(O)cc2C1` (centres undefined): the activation in [1] was -13%. Moreover, the Potency result in experiment [2], in [3], in experiment [5] and in [10] was “inactive” throughout. The Potency in experiment [6] was 11.3 µM (active).

As for `S=C(NC1CCCCC1)N1CCC(c2cnc[nH]2)CC1`, the activation in experiment [1] is 5.67% and -16.8%. In addition, the Potency entry in [2], in experiment [3], in experiment [8], in experiment [4] and in [9] was “inactive” in each case.

For the compound `CS(=N)(=O)CC[C@H](N)C(=O)O` (some centres undefined), the activation in experiment [1] is -13.1%. In addition, the Potency result in [2], in [3] and in experiment [4] was “inactive” in each case.

Take `CN1CCc2cc(O)cc3c2[C@H]1Cc1ccc(O)c(O)c1-3`: in experiment [1], the activation was -32.2%. The Potency entry in experiment [2], in experiment [3], in [5], in [10] and in [7] was “inactive” each time. In addition, in [6], the Potency is 12.7 µM (active).

As to `Nc1cc2c(ncn2CCOCP(=O)(O)O)c(=O)[nH]1`, the activation in experiment [1] was -41.7%. Also, the Potency result in experiment [2] and in [3] was “inactive” in each case.

For the compound `Oc1ccc2c3c1O[C@H]1c4[nH]c5ccccc5c4C[C@@]4(O)C(C2)N(CC2CC2)CCC314` (some centres undefined), in experiment [1], the activation is -38.9%. Moreover, the Potency result in [2] and in experiment [3] was “inactive” each time.

Consider `O=c1ccc2[nH]cc(C3=CCNCC3)c2[nH]1`, for which the activation in experiment [1] is -8.35%. Further, the Potency entry in [2], in experiment [3] and in experiment [5] was “inactive” throughout. The Potency in experiment [4] was 0.398 µM (active).

Consider `CCN1C[C@@]2(COC)C3[C@@H](OC)C4[C@@H]1C3([C@@H]1C[C@]3(O)[C@H](OC(=O)c5ccccc5)[C@@H]1[C@]4(OC(C)=O)[C@@H](O)[C@@H]3OC)[C@H](OC)C[C@H]2O`, for which the activation in [1] was -12.5%. In addition, the Potency result in experiment [2], in experiment [3] and in [4] was “inactive” throughout.

On to `CC(C)(C)OC(=O)NC1[C@H]2CNC[C@@H]12` (some centres undefined), for which the activation in [1] is -12.9%. The Potency result in [2] and in [3] was “inactive” throughout.

As to `NCc1cc(=O)[nH]o1`, the activation in [1] was 11.2%. Further, the Potency result in experiment [2], in experiment [3] and in [4] was “inactive” in each case.

With `O=C(N[C@H]1CN2CCC1CC2)c1ccc(Cl)cc1`, the activation in experiment [1] was 0.903% and 6.33% and -27.4%. Besides, the Potency result in experiment [2], in experiment [3], in experiment [8], in [4], in experiment [9] and in experiment [12] was “inactive” each time. For the same compound, in [11], the viability was 112%.

Turning to `Clc1cnc(Oc2ccc(Oc3ncc(Cl)cc3Cl)cc2)c(Cl)c1`, the activation in experiment [1] was -22.6%. For the same compound, the Potency result in [2], in experiment [3] and in experiment [4] was “inactive” throughout.

As to `CN1C[C@H](CNC(=O)OCc2ccccc2)C[C@@H]2c3cccc4c3c(cn4C)C[C@H]21`, the activation in [1] is -6.69% and -23.9%. The Potency entry in [2] and in experiment [3] was “inactive” throughout.

Take `NCCc1c[nH]c2ccc(C(N)=O)cc12`: the activation in experiment [1] is -19.7%. Moreover, the Potency result in experiment [2], in experiment [3] and in experiment [4] was “inactive” throughout.

In the case of `C[N+](C)(C)CCOC(=O)CBr`, the activation in experiment [1] is -13.1%. Further, the Potency result in experiment [2] and in experiment [3] was “inactive” each time.

As to `CCCN(CCC)C1Cc2cc(OC)c(OC)cc2C1`, the activation in experiment [1] was -2.4%. The Potency entry in [2], in experiment [3] and in experiment [4] was “inactive” in each case.

In the case of `C[C@]12CCC3C(CC[C@H]4C[C@H](O)CC[C@]34C)C1CC[C@@H]2C(=O)CO` (some centres undefined), the activation in experiment [1] is -8.4%. The Potency result in [2], in [3] and in experiment [4] was “inactive” throughout.

For the compound `O=[N+]([O-])c1ccc2nc(N3CCNCC3)ccc2c1`, the Potency in [10] is 2.51 µM (active) and 6.31 µM (active).

As to `CCOC(=O)c1ncn2c1[C@@H]1CCCN1C(=O)c1cc(OC)ccc1-2`, in [10], the Potency result is “inactive”.

Consider `O=P1(N(CCCl)CCCl)NCCCO1` (centres undefined), for which the viability in [11] was 114%. For the same compound, in experiment [13], the Potency entry was “inactive”.

For orientation: viability means a read-out of living cells in per cent, often relative to untreated cells.
